From PubChem BioAssay (Tox21)
Values without a mark were called inactive. Results filed as inconclusive are left out. Entries that show only a call come without a potency. Activity calls are given as the source filed them. Unless noted, calls come from the whole dose curve.

Experiments:
[1] = target: Thyrotropin receptor (Homo sapiens) (UniProt P16473); assay: qHTS assay to identify small molecule agonists of the thyroid stimulating hormone receptor (TSHR) signaling pathway (AID 1224843); note: nearly all actives have a fitted effect of over 45% in size
Sequence of Thyrotropin receptor (Homo sapiens) (P16473 whole entry, looked up): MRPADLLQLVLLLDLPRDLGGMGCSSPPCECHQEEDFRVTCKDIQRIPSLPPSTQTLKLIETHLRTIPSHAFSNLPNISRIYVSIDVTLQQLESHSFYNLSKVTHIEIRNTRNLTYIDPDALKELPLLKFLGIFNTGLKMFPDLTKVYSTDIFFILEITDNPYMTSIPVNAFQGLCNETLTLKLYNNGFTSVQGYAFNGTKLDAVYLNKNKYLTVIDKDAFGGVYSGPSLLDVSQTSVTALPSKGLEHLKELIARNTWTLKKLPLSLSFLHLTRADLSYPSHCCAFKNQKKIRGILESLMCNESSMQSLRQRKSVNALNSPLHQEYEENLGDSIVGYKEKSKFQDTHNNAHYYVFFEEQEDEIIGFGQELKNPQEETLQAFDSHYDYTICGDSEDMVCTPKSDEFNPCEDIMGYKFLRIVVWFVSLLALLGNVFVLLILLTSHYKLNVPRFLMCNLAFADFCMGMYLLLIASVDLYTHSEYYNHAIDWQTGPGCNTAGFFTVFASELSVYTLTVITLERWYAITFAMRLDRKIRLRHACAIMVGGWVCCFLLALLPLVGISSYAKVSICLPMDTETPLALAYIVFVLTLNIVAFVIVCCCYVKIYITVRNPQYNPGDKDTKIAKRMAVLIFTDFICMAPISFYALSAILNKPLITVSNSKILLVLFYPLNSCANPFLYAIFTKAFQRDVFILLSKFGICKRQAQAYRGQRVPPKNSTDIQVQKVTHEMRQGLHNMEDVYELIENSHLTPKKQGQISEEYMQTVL
In short: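 Screening of the Tox21 10K collection used HEK293 cells engineered with TSHR at 800 cells per well. After a 30-min room-temperature compound exposure, HTRF cAMP reagents were added and fluorescence recorded 1 h later.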

[2] = qHTS assay to identify small molecule agonists of the hypoxia (HIF-1) signaling pathway - cell viability counter screen (AID 1224844); note: nearly all actives have a fitted effect of over 50% in size
In short: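 Cells (HRE-bla ME-180, 2,000 per well) sat 5 hrs at 37C, got compound for 17 hrs, were read for CCF4-AM FRET, and were finally lysed with CellTiter-Glo for a 30 min room-temperature luminescence read.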

[3] = qHTS assay to identify small molecule agonists of H2AX (AID 1224845; active = well fitted activation curve with a large enough effect in the signal ratio in the repeat runs, not every such curve was filed as active; the % refers to the signal ratio)
In short: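 Phospho-H2AX Ser139 measured by HTRF (ex 320 nm; em 665 and 620 nm) after 24 hr antibody incubation. Compounds, 15 concentrations, 0.76% DMSO, were applied to CHO-K1 cells for 3hr at 37C before lysis.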

[4] = qHTS assay to identify small molecule agonists of the hypoxia (HIF-1) signaling pathway (AID 1224846; active = well fitted activation curve with a large enough effect in the signal ratio in the repeat runs, not every such curve was filed as active; the % refers to the signal ratio)
In short: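 A low-serum medium (0.5% dialyzed FBS) holding 2,000 HRE-bla ME-180 cells per well is preincubated for 5 hrs, dosed with compounds by pintool, and kept a further 17 hrs at 37C, 5% CO2 before CCF4-AM FRET detection of beta-lactamase.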

[5] = qHTS assay to identify small molecule agonists of H2AX - cell viability counter screen (AID 1224847); note: nearly all actives have a fitted effect of over 30% in size; note: potency is the fitted concentration of half-maximal effect;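 for activity change, negative = cytotoxicity: wild-type CHO-K1 cells; top concentration of the series differs between compounds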
In short: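 Cells plated first: CHO-K1, 1000 per well in 10% FBS medium, incubated overnight at 37C. Then 15-point compound titration added (final DMSO 0.76%) for 3 hr. Finally CellTiter-Glo added and luminescence read.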

[6] = qHTS assay to identify small molecule antagonists of the estrogen related receptor (ERR) signaling pathway from Tox21 library (AID 1224848; active = well fitted curve in the direction sought with a large enough effect in the repeat runs; an effect the other way counts as inactive or inconclusive; note: nearly all actives have a fitted effect of over 50% in size; note: potency is the fitted concentration of half-maximal effect)
In short: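 Antagonist-mode screen of the Tox21 10K library in an NTP-provided ERR reporter cell line; 18 h compound exposure at 37 C, luminescence measured with ONE-Glo.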

[7] = qHTS assay to identify small molecule agonists of the estrogen related receptor (ERR) signaling pathway from Tox21 library (AID 1224849); details: ERR reporter cell line, ONE-Glo luciferase, 18 h; at 92.4 µM (top of the series) unless noted; note: nearly all actives have a fitted effect of over 15% in size
In short: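 Screening used an NTP-provided ERR luciferase cell line. Compounds in DMSO were added 6 h after seeding and left 18 h at 37 C before a 30 min ONE-Glo step and luminescence reading.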

[8] = qHTS RealTime-Glo MT Cell Viability Assay in HepG2 cells - 24 hour (AID 1224867; active = well fitted curve in the direction sought with a large enough effect in the repeat runs; an effect the other way counts as inactive or inconclusive; note: nearly all actives have a fitted effect of over 50% in size)
In short: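 Viability was tracked continuously by NanoLuc luminescence from prosubstrate reduced by living HepG2 cells, at successive time points over 40 h of compound exposure. Cells with reagent were preincubated 5 h at 37 °C before compound addition.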

[9] = qHTS RealTime-Glo MT Cell Viability Assay in HEK293 cells - 32 hour (AID 1224868; active = well fitted curve in the direction sought with a large enough effect in the repeat runs; an effect the other way counts as inactive or inconclusive; note: top concentration of the series differs between compounds; nearly all actives have a fitted effect of over 50% in size)
In short: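 Viability tracked continuously by luminescence as live cells reduce a prosubstrate for NanoLuc; HEK293 cells preincubated 5 h, compound-treated at 37 C, and read at 0, 8, 16, 24, 32 and 40 h.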

[10] = A CellTox Green Cytotoxicity Assay to monitor cytotoxicity in HEK293 cells - 0 hour (AID 1224869; active = well fitted curve in the direction sought with a large enough effect in the repeat runs; an effect the other way counts as inactive or inconclusive; note: nearly all actives have a fitted effect of over 50% in size)
In short: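 Fluorescence intensity, read at 0, 8, 16, 24, 32 and 40 h of compound treatment, reflected dye binding to DNA of dead HEK293 cells; compounds (23 nL, DMSO) were added 5 h after plating cells with reagent.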

CC/C=C\CCOC(=O)CCCCC
Potency [1]: inactive
Potency [2]: inactive
Potency [3]: inactive
outcome [4]: inactive
Potency [5]: inactive
Potency [6]: inactive
activity change, positive = activation [7]: 5.28%
Potency [8]: inactive
Potency [9]: inactive

CCN(CC)CC1CCCCN1CC(=O)N1c2ccccc2C(=O)Nc2cccnc21 (stereo not given)
Potency [1]: inactive
Potency [2]: inactive
Potency [3]: inactive
outcome [4]: inactive
Potency [5]: inactive
Potency [6]: inactive
activity change, positive = activation [7]: 8.53% [at 42.5 µM]
Potency [8]: inactive
Potency [9]: inactive
Potency [10]: inactive

COC(=O)c1ccc(OC)cc1
Potency [1]: inactive
Potency [2]: inactive
Potency [3]: inactive
outcome [4]: inactive
Potency [5]: inactive
Potency [6]: inactive
activity change, positive = activation [7]: 5.85%
Potency [8]: inactive
Potency [9]: inactive
Potency [10]: inactive

CCN1CC(CCN2CCOCC2)C(c2ccccc2)(c2ccccc2)C1=O (stereo not given)
Potency [1]: inactive
Potency [2]: inactive
Potency [3]: inactive
outcome [4]: inactive
Potency [5]: inactive
Potency [6]: inactive
activity change, positive = activation [7]: -6.21% [at 42.5 µM]
Potency [8]: inactive
Potency [9]: inactive
Potency [10]: inactive

FC(F)(F)C(F)(F)C(F)(F)C(F)(F)C(F)(F)C(F)(F)C(F)(F)C(F)(F)Br
Potency [1]: inactive
Potency [2]: inactive
Potency [3]: inactive
outcome [4]: inactive
Potency [5]: inactive
Potency [6]: inactive
activity change, positive = activation [7]: 6.1% [at 42.5 µM]
Potency [8]: inactive
Potency [9]: inactive
Potency [10]: inactive

CCCCCCn1c(=O)c2c(ncn2C)n(C)c1=O
Potency [1]: inactive
Potency [2]: inactive
Potency [3]: inactive
outcome [4]: inactive
Potency [5]: inactive
Potency [6]: inactive
activity change, positive = activation [7]: -1.88% [at 42.5 µM]
Potency [8]: inactive
Potency [9]: inactive
Potency [10]: inactive

OCCN(CCO)CCN(CCO)CCO
Potency [1]: inactive
Potency [2]: inactive
Potency [3]: inactive
outcome [4]: inactive
Potency [5]: inactive
Potency [6]: inactive
activity change, positive = activation [7]: -1.05%
Potency [8]: inactive
Potency [9]: inactive
Potency [10]: inactive

CCc1nnc(NS(=O)(=O)c2ccc(N)cc2)s1
Potency [1]: inactive
Potency [2]: inactive
Potency [3]: inactive
outcome [4]: inactive
Potency [5]: inactive
Potency [6]: inactive
activity change, positive = activation [7]: 2.74% [at 42.5 µM]
Potency [8]: inactive
Potency [9]: inactive
Potency [10]: inactive

CCOC(=O)NCCC[Si](OCC)(OCC)OCC
Potency [1]: inactive
Potency [2]: inactive
Potency [3]: inactive
outcome [4]: inactive
Potency [5]: inactive
Potency [6]: inactive
activity change, positive = activation [7]: -9.42%
Potency [8]: inactive
Potency [9]: inactive
Potency [10]: inactive

O=C(O)c1ccccc1Nc1cc(Cl)ccc1C(=O)O
activation [1]: -5.91% [at 19 µM]
activity change, negative = cytotoxicity [2]: 5.17% [at 15.8 µM]
activation (H2AX phosphorylation) [3]: 5.25% [at 31.6 µM]
activation [4]: -1.19% [at 15.8 µM]
activity change, negative = cytotoxicity [5]: 9.56% [at 31.6 µM]
activity, negative = inhibition [6]: -10.4% [at 19 µM]
activity change, positive = activation [7]: -5.59% [at 19 µM]
activity change, negative = cytotoxicity [8]: -0.715% [at 15.8 µM]
activity change, negative = cytotoxic [9]: 3.41% [at 15.8 µM]
cytotoxicity [10]: 1.27% [at 15.8 µM]

O=S(=O)(O)C(F)(F)F
Potency [1]: inactive
Potency [2]: inactive
Potency [3]: inactive
outcome [4]: inactive
Potency [5]: inactive
Potency [6]: inactive
activity change, positive = activation [7]: 4.04%
Potency [8]: inactive
Potency [9]: inactive
Potency [10]: inactive

CCCCNCCCC
Potency [1]: inactive
Potency [2]: inactive
Potency [3]: inactive
outcome [4]: inactive
Potency [5]: inactive
Potency [6]: inactive
activity change, positive = activation [7]: 0.877%
Potency [8]: inactive
Potency [9]: inactive
Potency [10]: inactive

CCOC(=O)c1cc(=O)c2c(OCC(COc3cccc4oc(C(=O)OCC)cc(=O)c34)OC(=O)[C@@H](N)CCCCN)cccc2o1
Potency [1]: inactive
Potency [2]: inactive
Potency [3]: inactive
outcome [4]: inactive
Potency [5]: inactive
Potency [6]: inactive
activity change, positive = activation [7]: 8.23% [at 42.5 µM]
Potency [8]: inactive
Potency [9]: inactive
Potency [10]: inactive

O=C1C=CC(=O)O1
Potency [1]: inactive
Potency [2]: inactive
Potency [3]: inactive
outcome [4]: inactive
Potency [5]: inactive
Potency [6]: inactive
activity change, positive = activation [7]: 7.02%
Potency [8]: inactive
Potency [9]: inactive
Potency [10]: inactive

CCCCCCCCCC#N
Potency [1]: inactive
Potency [2]: inactive
Potency [3]: inactive
outcome [4]: inactive
Potency [5]: inactive
Potency [6]: inactive
activity change, positive = activation [7]: -15.2%
Potency [8]: inactive
Potency [9]: inactive
Potency [10]: inactive

Cc1ccc([N+](=O)[O-])c(N)c1
Potency [1]: inactive
Potency [2]: inactive
Potency [3]: inactive
outcome [4]: inactive
Potency [5]: inactive
Potency [6]: inactive
activity change, positive = activation [7]: -10.6%
Potency [8]: inactive
Potency [9]: inactive

CCOc1ccccc1N
Potency [1]: inactive
Potency [2]: inactive
Potency [3]: inactive
outcome [4]: inactive
Potency [5]: 44.7 µM (active)
Potency [6]: 12.1 µM (active)
activity change, positive = activation [7]: -59%
Potency [8]: inactive
Potency [10]: inactive

CC(C)CCCCCCc1ccc(OCCOCCO)cc1
Potency [1]: inactive
Potency [2]: inactive
Potency [3]: inactive
outcome [4]: inactive
Potency [5]: inactive
Potency [6]: inactive
activity change, positive = activation [7]: -10.7%
Potency [8]: inactive
Potency [9]: inactive
Potency [10]: inactive

C[C@]12C(=O)OC(=O)[C@H]1[C@H]1C=C[C@@H]2C1
Potency [1]: inactive
Potency [2]: inactive
Potency [3]: inactive
outcome [4]: inactive
Potency [5]: inactive
Potency [6]: inactive
activity change, positive = activation [7]: 0.566%
Potency [8]: inactive
Potency [9]: inactive
Potency [10]: inactive

CC(C)C(=O)OCC(C)(C)C(O)C(C)C (stereo not given)
Potency [1]: inactive
Potency [2]: inactive
Potency [3]: inactive
outcome [4]: inactive
Potency [5]: inactive
Potency [8]: inactive
Potency [9]: inactive
Potency [10]: inactive
